Molecules are shown by their SMILES. Inconclusive results are not listed. Activity calls are given as the source filed them. How the source made its calls: active means hit-call score of the fitted dose curve at least 0.9, where 1 is the maximum; inconclusive means response in the unintended direction; inactive means score below 0.9.

Sequence of Cytochrome P450 2C19 (Homo sapiens) (P33261 whole entry, looked up): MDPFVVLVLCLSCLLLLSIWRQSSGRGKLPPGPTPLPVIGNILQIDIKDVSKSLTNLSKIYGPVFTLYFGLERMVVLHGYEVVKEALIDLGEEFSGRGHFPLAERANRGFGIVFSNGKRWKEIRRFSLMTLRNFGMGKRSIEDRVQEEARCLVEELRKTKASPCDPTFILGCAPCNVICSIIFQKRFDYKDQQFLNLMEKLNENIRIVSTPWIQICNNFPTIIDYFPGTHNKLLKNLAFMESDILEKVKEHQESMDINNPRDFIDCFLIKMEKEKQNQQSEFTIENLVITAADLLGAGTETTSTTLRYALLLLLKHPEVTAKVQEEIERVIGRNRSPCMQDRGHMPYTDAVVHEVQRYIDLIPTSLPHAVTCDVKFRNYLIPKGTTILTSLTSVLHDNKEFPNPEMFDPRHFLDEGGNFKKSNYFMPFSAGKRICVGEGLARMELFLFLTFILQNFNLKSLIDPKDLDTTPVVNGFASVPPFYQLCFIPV

Read-out in this test: Cytochrome P450 2C19 (Homo sapiens) (UniProt P33261)
The experiment in a line: CLD_CYP2C19_6hr: CellzDirect (CLD) Gene Expression Assay for xenobiotic metabolism (CYP2C19) at 6 hours (AID 2283678). As for the experimental part: CLD_6hr is a cell-based, multiplexed-readout assay that uses hepatocyte, a human liver primary cell, with measurements taken at 6 hours after chemical dosing in a 96-well plate.CLD_CYP2C19_6hr is one of 16 assay component(s) measured or calculated from the CLD_6hr assay. It is designed to make measurements of mRNA induction, a form of inducible reporter, as detected with chemiluminescence signals by Quantitative Nuclease Protection Assay (qNPA) technology.Data from the assay component CLD_CYP2C19_6hr was analyzed at the endpoint, CLD_CYP2C19_6hr, in the positive analysis fitting direction relative to DMSO as the negative control and baseline of activity. Using a type of inducible reporter, gain-of-signal activity can be used to understand changes in the reporter gene as they relate to the gene CYP2C19. Furthermore, this assay endpoint can be referred to as a primary readout. To generalize the intended target to other relatable targets, this assay endpoint is annotated to the cyp intended target family, where subfamily is xenobiotic metabolism.
Human hepatocyte cultures were treated daily for two consecutive days with fresh dosing solutions containing appropriate concentrations of the 320 ToxCast chemicals (chemical identities were blinded to CellzDirect and other ToxCast collaborators), vehicle control (0.2% DMSO), and positive control inducers as summarized in Table 1. Due to the large number of treatment groups and chemicals examined, the ToxCast chemicals were divided into two groups (spanning two independent cultures of hepatocytes from separate donor preparations (Hu778: ToxCast plates 1 and 2; Hu776: ToxCast plates 3 and 4). Each preparation of human hepatocyte cultures was treated with respective vehicle control, medium only control, set of six positive controls/reference chemicals for the five hepatic receptor pathways, and a subset of eight of the ToxCast chemicals (indoxacarb, pyrithiobac-sodium, norflurazon, cyhalofop-butyl, methomyl, thiram, acetochlor, and propiconazole). These replicate data, coupled with internal replicates designed within the blinded ToxCast chemical library, provided additional data to evaluate interindividual differences between hepatocyte preparations and their potential impact on chemical profiles.Cell morphology and integrity were evaluated using phase-contrast microscopy as an indicator of hepatocyte cell health (Tyson & Green, 1987). Cultures for each treatment group (i.e., media, vehicle [0.2% DMSO], positive control inducers [multiple concentrations], and the ToxCast chemicals [multiple concentrations]) were observed and cell morphology was assessed relative to vehicle control cultures at each harvest time point (0, 6, 24, or 48 h). […] Images were evaluated at the conclusion of the study to assess changes in cell integrity and account for the effects of chemical exposure on uncharacteristic changes in concentration-dependent gene expression profiles. The results from these determinations of apparent cytotoxicity were annotated (yes/no) alongside the corresponding qNPA data for reference.At the conclusion of each treatment period, hepatocyte cultures (96-well) were washed with 1 volume of HBSS, lysed by addition of 25 ul ArrayPlate lysis buffer (HTG, Tucson, AZ), and 70 ul/well of Denaturation Oil, denatured by incubation at 95C for 10 min, and frozen at approximately -70C until analysis by nuclease protection assay (qNPA) (Roberts et al., 2007). For qNPA analysis, cell lysates were thawed at 50C for approximately 30 min, qNPA probes were added, and samples were incubated at 95C for 10 min to begin the detection process by denaturing the target RNA, dissociating the duplexes and secondary structure hybridization. At the conclusion of the hybridization period, S1 nuclease reagent was added to each sample to digest all nonprotected nucleotides at 50C for 60-90 min. […]
Regarding `C#CCOC(=O)[C@@H](C)Oc1ccc(Oc2ncc(Cl)cc2F)cc1`, the outcome was inactive.

In the case of `CCOC(=O)NCCOc1ccc(Oc2ccccc2)cc1`, the compound was classed as inactive.

Consider `COC(=O)c1ccccc1S(=O)(=O)NC(=O)Nc1nc(OC(F)F)cc(OC(F)F)n1`, for which the result was inactive.

Consider `c1ccc2[nH]c(-c3cscn3)nc2c1`, for which the compound was called inactive.

Turning to `COCCO`, the compound was called inactive.

Regarding `COC(=O)c1ccccc1C(=O)O`, the outcome was inactive.

As to `CCCCCCC(C)OC(=O)COc1nc(F)c(Cl)c(N)c1Cl` (centres undefined), the call was inactive.

For the compound `CCC(C)OC(=O)N1CCCCC1CCO` (centres undefined), the result was inactive.

Consider `OB(O)O`, for which the call was inactive.

Consider `CCCCOC(=O)[C@@H](C)Oc1ccc(Oc2ccc(C(F)(F)F)cn2)cc1`, for which the compound was called inactive.

Take `COC(=O)c1cccc(C)c1S(=O)(=O)NC(=O)Nc1nc(OCC(F)(F)F)nc(N(C)C)n1`: the result was inactive.

For the compound `COC(=O)c1ccc(I)cc1S(=O)(=O)NC(=O)Nc1nc(C)nc(OC)n1`, the compound was called inactive.

With `COC(=O)CSc1cc(N=c2sc(=O)n3n2CCCC3)c(F)cc1Cl`, the outcome was inactive.

For `CCCN(CCC)C(=O)SCC`, the call was inactive.

Regarding `CC1(C)C(C=C(Cl)Cl)C1C(=O)OCc1cccc(Oc2ccccc2)c1` (centres undefined), the result was inactive.

Take `COc1nc(C)nc(NC(=O)NS(=O)(=O)c2ccccc2OCCCl)n1`: the result was inactive.

Consider `CCCOC(=O)NCCCN(C)C`, for which the compound was classed as inactive.

In the case of `O=C(O)C1(C(=O)Nc2ccc(Cl)cc2Cl)CC1`, the outcome was inactive.

Regarding `CCCCC(CC)COC(=O)c1ccccc1C(=O)O` (centres undefined), the result was inactive.

For the compound `CCCOC(=O)c1ccc(C(=O)OCCC)nc1`, the outcome was inactive.

For the compound `c1ccc(Nc2ccccc2)cc1`, the compound was called inactive.

As to `CCCCCOC(=O)COc1cc(N2C(=O)C3=C(CCCC3)C2=O)c(F)cc1Cl`, the outcome was inactive.

As to `COc1c(Cl)ccc(Cl)c1C(=O)O`, the compound was called inactive.

With `COC(=O)c1ccc(CNS(C)(=O)=O)cc1S(=O)(=O)NC(=O)Nc1nc(OC)cc(OC)n1`, the compound was called inactive.

For the origin of these results see PubChem BioAssay (EPA / NIEHS).
